ALDH1A1 inh – qHTS Assay for Inhibitors of Aldehyde Dehydrogenase 1 (ALDH1A1); Aldehyde dehydrogenase 1A1 (Homo sapiens), P00352; Purified ALDH1A1, NADH fluorescence, propionaldehyde substrate; Potency, µM (highest dose often 75.3 µM), inactives show at the top dose activity, negative = inhibition, most hits filed as inhibitors; actives 7.3% (n = 220,000); AID 1030, 2008;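 also: plate controls were no enzyme wells and a reference inhibitor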
HttQ103 aggreg – qHTS Multiplex Assay to Identify Dual Action Probes in a Cell Model of Huntington: Aggregate Formation (GFP); Potency, µM (series often up to 46.1 µM), without a hit: top-dose activity change, negative = inhibition, most hits filed as inhibitors; PC12 HttQ103-GFP aggregates, Acumen cytometry, 40 h; actives 1.1% (n = 220,000); active = well fitted curve in the direction sought with a large enough effect; inconclusive = small, poorly fitted or top-dose-only effect, or another doubt; inactive = no such curve, though single readings can be large; an effect the other way counts as inactive or inconclusive; also: % is scaled to controls: 0 for no effect and ±100 for the full control effect; nearly all actives have a fitted effect of over 60% in size
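Steps: seed 1500 PC12 HTTQ103-GFP cells/well; add tebufenozide, 100 nM final; add compound titration; add ATPLite reagent; quantify GFP aggregates by laser scanning cytometry.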
LMNA splice mod – qHTS Assay for Modulators of Lamin A Splicing; HeLa LMNA splicing GFP/RFP minigene ratio, 48 h; Potency, µM (top dose mostly 46.1 µM), without a hit: top-dose ratio change, negative = inhibition, actives largely listed as inhibitors; actives 0.01% (n = 200,000); active = well fitted inhibition curve with a large enough effect in the signal ratio, with a control signal flat, not every such curve was filed as active; inconclusive = small, poorly fitted or top-dose-only effect, or effect the other way, or a change in a side signal; the % refers to the signal ratio; also: % is scaled to controls: 0 for no effect and ±100 for the full control effect
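Read-out is the ratio of GFP to DsRed2 object intensity, acquired by 488 nm laser-scanning cytometry on HeLa lamin A-EGFP minigene reporter cells. Compound incubation 48 hrs at 37 °C in Opti-MEM with 2% FBS; DMSO 0.5% final.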
JMJD2E inh – qHTS Assay for Inhibitors of Human Jumonji Domain Containing 2E (JMJD2E). Lysine-specific demethylase 4E (Homo sapiens), B2RXH2. JMJD2E catalytic domain, FDH-coupled NADH fluorescence (FDH is formaldehyde dehydrogenase). Potency, µM (highest dose often 57.1 µM), for inactives: at the highest dose activity change, negative = inhibition, most hits filed as inhibitors. actives 1.6% (n = 230,000). AID 2147, 2009;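 also: 0% = wells with enzyme and -100% = buffer wells without enzyme; nearly all actives have a fitted effect of over 50% in size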
Target sequence (B2RXH2 1-337 limits assumed): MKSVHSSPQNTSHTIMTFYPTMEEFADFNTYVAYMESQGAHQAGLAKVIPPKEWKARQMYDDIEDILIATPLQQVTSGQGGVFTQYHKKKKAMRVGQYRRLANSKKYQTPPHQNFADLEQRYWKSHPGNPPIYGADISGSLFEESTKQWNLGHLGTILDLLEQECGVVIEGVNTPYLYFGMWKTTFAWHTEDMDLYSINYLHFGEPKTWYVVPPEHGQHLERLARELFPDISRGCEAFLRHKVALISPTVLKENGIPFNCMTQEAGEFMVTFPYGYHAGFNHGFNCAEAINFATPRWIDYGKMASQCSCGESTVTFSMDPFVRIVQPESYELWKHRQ
HPGD inh – qHTS Assay for Inhibitors of HPGD (15-Hydroxyprostaglandin Dehydrogenase); Potency, µM, for the others: at the highest dose activity change, negative = inhibition, most hits filed as inhibitors; 15-hydroxyprostaglandin dehydrogenase [NAD(+)] (Homo sapiens), P15428; actives 4.3% (n = 150,000); purified HPGD, NADH fluorescence kinetic, PGE2 substrate; also: % is scaled to controls: 0 for no effect and ±100 for the full control effect
Target sequence (P15428 whole entry, looked up): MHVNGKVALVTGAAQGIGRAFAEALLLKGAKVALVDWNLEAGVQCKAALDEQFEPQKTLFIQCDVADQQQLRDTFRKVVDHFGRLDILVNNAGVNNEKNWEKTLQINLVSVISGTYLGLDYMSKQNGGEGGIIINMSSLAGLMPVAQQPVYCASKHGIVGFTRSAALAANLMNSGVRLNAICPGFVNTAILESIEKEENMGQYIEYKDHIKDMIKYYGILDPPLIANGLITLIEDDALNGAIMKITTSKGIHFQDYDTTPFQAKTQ
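20 nM HPGD preincubated 15 min at room temperature with compound in 50 mM Tris-HCl pH 8, 0.01% Tween 20. Started with 1 mM NAD+ and 30 uM prostaglandin E2; NADH fluorescence (360/450 nm) read 5 times over 30-s intervals, last minus first.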
HTT ATP protect – qHTS Multiplex Assay to Identify Dual Action Probes in a Cell Model of Huntington: Cytoprotection (ATP) | PC12 HTT-Q103 induced, cytoprotection, ATP luminescence, 40 h | Potency, µM (titrated, usually from 56.4 µM), for inactives: cytoprotection (ATP increase), actives largely listed as activators | actives 0.14% (n = 230,000); active = well fitted curve in the direction sought with a large enough effect; inconclusive = small, poorly fitted or top-dose-only effect, or another doubt; inactive = no such curve, though single readings can be large; an effect the other way counts as inactive or inconclusive; also: % of control where 0% means no effect; nearly all actives have a fitted effect of over 45% in size
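Quantitative HTS on tebufenozide-induced (100 nM) PC12 cells expressing HTTQ103 exon 1–GFP; compounds tested as a concentration series; survival measured via cellular ATP.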
The depositor's hits bear a star; ? = inconclusive; / = no result given; ! = repeats disagree; [ ] = another dose, or the depositor's remark. A selection: hits, their analogues and other compounds. The true share with any hit is near 9.2%. Unless noted, calls follow the shape of the dose curve; as a rule, active = well fitted inhibition curve with a large enough effect (not every such curve was filed as active); inconclusive = small, poorly fitted or top-dose-only effect, or another doubt; inactive = no such curve, though single readings can be large or run the other way. Potency is read from the fitted curve at half-maximal effect.

SMILES | ALDH1A1 inh | HttQ103 aggreg | LMNA splice mod | JMJD2E inh | HPGD inh | HTT ATP protect
Nc1c(Cl)ncnc1N/N=C/c1ccc2ccccc2n1 | -16% | ? | ? | ? | -25% | 20%[0.074 µM]
COc1ccccc1/C=C/C=N/n1c(-c2n[nH]c3c2CCC3)n[nH]c1=S | 8.9µM* | 3%[9.22 µM] | / | ? | / | -3%[10 µM]
COC(=O)COc1ccc(S(=O)(=O)NCCC2=CCCCC2)cc1Cl | ? | -10% | 0% | -11% | -9% | -7%
O=C1CSC(=Nc2ccc(Cl)cc2)N1Cc1cccnc1 | -11% | -7%[9.22 µM] | / | 2% | / | -6%[10 µM]
COc1cccc2cc(C(=O)N3CCCCC3C)c(=O)oc12 (configuration not stated) | -3% | 11% | -13% | ? | 16µM* | 4%[10 µM]
Cc1cccc2cc(CN(Cc3nnnn3C3CCCCC3)C3CCCC3)c3nnnn3c12 | 3.2µM* | -21% | -6% | 7% | -2% | -2%[10 µM]
CCOC(=O)N1CCN(c2c(NCCc3ccc(OC)c(OC)c3)c(=O)c2=O)CC1 | ? | 6% | -4% | 2% | -15% | -2%
O=C(NNC1=C(C(=O)C(F)(F)F)CCC1)c1ccc(Br)cc1 | -4% | 11µM* | ? | -12% | -25% | -58%
NC(=S)Nc1ccc(C(F)(F)F)cc1Cl | -6% | -1%[9.22 µM] | / | 2% | / | -12%[10 µM]
CCn1c(=O)cc(SCC(=O)NCc2ccco2)c2ccccc21 | ? | 18% | ? | -30% | ? | -85%
COc1cc2c(cc1O)C(Cc1ccc(O)cc1)[N+](C)(C)CC2 (configuration not stated) | -5% | / | / | -4% | -16% | -27%
Cc1cc2oc(C(=O)Nc3cccc(-c4nc5ccccc5o4)c3)c(C)c2cc1Cl | / | / | 0%[46 µM] | / | / | /
CC(C)Cc1nn2c(=O)cc(COC(=O)c3cccc(NC(=O)c4cccs4)c3)nc2s1 | / | / | 16%[46 µM] | / | / | /
CN(C)c1ccc(-c2cncnc2Nc2ccc(F)cc2)cc1 | ? | / | ? | / | / | -206%
Cc1ccccc1OCC(=O)N/N=C/c1ccc(N(C)C)cc1 | ? | 2% | 12%[46 µM] | ? | / | 2%[10 µM]
COC(=O)C1=C(C)NC(C)=C(C(=O)OCCNCc2ccccc2)C1c1cccc([N+](=O)[O-])c1 (configuration not stated) | -8% | / | / | / | -22% | /
CCCCOc1cccc(C(=O)NC(=S)Nc2cccc(NC(=O)c3ccccc3Cl)c2)c1 | 2µM* | 3% | -10% | 9% | -11% | 23%[10 µM]
CCCNC(=O)c1c(N)n(-c2cc(OC)cc(OC)c2)c2nc3ccccc3nc12 | ? | 18µM* | -9% | ? | ? | -21%[0.074 µM]
CSc1ccccc1-c1nnc(-c2ccc(Cl)cc2Cl)o1 | ? | 2% | 17% | ? | ? | -59%
CCOc1ccc(S(=O)(=O)Nc2ccc(S(=O)(=O)N3CCOCC3)cc2)cc1 | ? | -14% | -1% | 8% | -14% | -8%
CCOc1cccc(C(=O)NC(=S)Nc2ccc3c(c2)OCCO3)c1 | 4µM* | -6% | / | -7% | / | -34%
O=C(Nc1ccc(S(=O)(=O)Nc2ccccc2)cc1)N1CCCC1 | / | / | -14%[46 µM] | / | / | /
COc1cc([N+](=O)[O-])ccc1NC(=O)Cn1ccsc1=N | 8.9µM* | 2%[9.22 µM] | / | -2% | / | 14%[10 µM]
Cc1nn(C(=O)c2cccnc2)c(C)c1Sc1ccc(Br)cc1 | -5% | -3% | 11% | 2% | 14µM* | 4%
O=C(c1ccc2c(=O)n(-c3ccccc3)c(=O)[nH]c2c1)N1CCN(c2ccc(F)cc2)CC1 | -8% | -8% | ? | -3% | -10% | 0%
SMILES | ALDH1A1 inh | HttQ103 aggreg | LMNA splice mod | JMJD2E inh | HPGD inh | HTT ATP protect
CC1(C)Cc2c(c(N3CCCC3)nc3sc4c(N5CCNCC5)ncnc4c23)CO1 | ? | -5%[9.22 µM] | / | ? | / | 19%[10 µM]
OC[C@@H]1O[C@@H](n2cnc3c(NC4CCCC4)ncnc32)[C@@H](O)[C@H]1O | / | / | / | / | / | -9%[1.9 µM]
CN(Cc1ccco1)c1nc(-c2ccccc2Cl)nc2ccccc12 | -15% | / | ? | -12% | -8% | 4%
CCn1cc(C(=O)O)c(=O)c2cc(F)c(N3CCNC(C)C3)c(F)c21 (configuration not stated) | ? | / | ? | ? | ? | -49%
Cc1ccc(N=Cc2nc(-c3ccco3)oc2O)cc1 | ? | -5% | 8% | -15% | -21% | 0%[10 µM]
COc1ccc(Br)c(OC)c1C(=O)NC(=O)Nc1nc(C)cc(C)n1 | -3% | 8%[9.22 µM] | / | 5% | / | 13%[10 µM]
CC(=O)Nc1ccc2c(c1)CCCN2C(=O)c1ccccc1 | 14µM* | 1% | 5% | -10% | 0% | 13%
COc1cccc2c1C(=O)c1c(O)c3c(c(O)c1C2=O)C[C@@](O)(C(=O)CO)C[C@@H]3O[C@@H]1C[C@H](N)[C@H](O)[C@H](C)O1 | 20µM* | / | / | 22µM* | -8% | -67%
O=Cc1cn(CC(=O)N2CCc3ccccc32)c2ccccc12 | 18µM* | -10% | -22%[46 µM] | -6% | / | -15%[10 µM]
O=C(Nc1ccc(F)cc1)Nc1ccc(N2CCCC2)c(S(=O)(=O)Nc2ccccc2Cl)c1 | ? | ? | ? | 22µM* | -18% | -31%[10 µM]
N#Cc1cccc(N=c2ssnc2Cl)c1 | 1.3µM* | -8% | ? | -22% | / | 8%[10 µM]
Cc1cc(C)cc(CC(Cc2nc3ccccc3[nH]2)c2nc3ccccc3[nH]2)c1 (configuration not stated) | 3% | 22µM* | ? | -2% | 2% | -11%[10 µM]
COc1cc([N+](=O)[O-])cc(/C=N/NC(=O)c2cccnc2)c1O | / | 24%[9.22 µM] | / | 8.9µM* | / | 40%[10 µM]
Cc1ccc(C(=O)NCC(c2ccc3c(c2)OCO3)N2CCOCC2)cc1C (configuration not stated) | / | / | -10%[46 µM] | / | / | /
COc1ccc(N(CC(=O)NCc2ccncc2)S(=O)(=O)c2ccccc2[N+](=O)[O-])c(OC)c1 | -3% | 10%[9.22 µM] | 20%[46 µM] | -1% | / | 4%[10 µM]
COc1ccc(Nc2ccccc2N)cc1 | ? | 13µM* | ? | 10µM* | / | -40%
Cc1c(C)n(C)c2ccc(C(=O)Nc3cccc4ccccc34)cc12 | ? | -9% | -1% | ? | ? | -28%
Cc1ccc(NC(=O)CCC(=O)OCC(=O)c2ccc(Oc3ccc([N+](=O)[O-])cc3)cc2)cc1 | 1% | 4% | -10% | 1% | -2% | -1%[10 µM]
Cc1onc(-c2ccccc2Cl)c1C(=O)Nc1nnc(-c2ccc(Cl)cc2Cl)s1 | ? | 35µM* | ? | ? | ? | 24%[10 µM]
Cc1cc(C(=O)Nc2ccccc2C(=O)O)ccc1NC(=O)COc1cccc([N+](=O)[O-])c1 | ? | 29%[9.22 µM] | ? | -2% | / | 11%[10 µM]
CC(C)NC(=O)c1cc2c(s1)CCCC2 | ? | -10% | -4% | 8% | 22µM* | 3%[10 µM]
Cc1sc2nc(C(C)C)nc(SCC(=O)N3CCN(C(=O)c4ccco4)CC3)c2c1C | ? | -11% | -18% | 1% | -4% | 0%
